Data on 15 compounds can be found in PubChem BioAssay (NCATS).

Test [1] in a line: AP1 Signaling Pathway (AID 357).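 Note: ME-180 reporter cells stimulated with EGF at its EC50 level; % is set by controls: 0 for no effect and ±100 for the full control effect.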 In short, it runs like this:
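A ratiometric CCF4 readout (405 nm excitation; 460 and 530 nm emission) quantified AP-1-driven beta-lactamase in ME-180 cells after 5 h with compound and EC50 EGF; AC50 values were derived for activators and inhibitors.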

The nature of test [2]: NFAT Signaling Pathway (AID 444).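 Note: carbachol stimulus at about its EC50 of 1 µM final; % is set by controls: 0 for no effect and ±100 for the full control effect.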 The settings on record: Jurkat NFAT-bla M1, carbachol, beta-lactamase ratio, 5 h. In outline:
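Jurkat cells with NFAT-driven β-lactamase reporter and co-expressed M1 receptor, stimulated with carbachol (final 1 uM, ~EC50), compound titration, 5 h at 37 °C. CCF4 loaded 1 h at RT; 460/530 nm ratio gave %activity and AC50.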

The nature of test [3]: Stat Signaling Pathway (AID 446).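 Note: ME-180 cervical cancer cells given 40 pM IL-6 alongside compound; SIE-controlled beta-lactamase reporter measured as 460/530 nm FRET emission ratio; % is set by controls: 0 for no effect and ±100 for the full control effect.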 In outline:
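Compound effects on IL-6-induced STAT reporter activity were measured in ME-180 cells. After overnight culture, cells were co-treated with 40 pM IL-6 for 5 hrs before beta-lactamase substrate loading at room temperature.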

Test [4] deals with Glucocorticoid receptor (Homo sapiens) (UniProt P04150). Kind of test: GR-GFP Redistribution (AID 450;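 active = compounds whose dose series gives a full or clear partial fitted curve of increased nuclear translocation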; note: potency is the fitted concentration of half-maximal effect). The settings on record: U2OS GR-GFP nuclear translocation, laser cytometry, 2 h.
Sequence of Glucocorticoid receptor (Homo sapiens) (P04150 whole entry, looked up): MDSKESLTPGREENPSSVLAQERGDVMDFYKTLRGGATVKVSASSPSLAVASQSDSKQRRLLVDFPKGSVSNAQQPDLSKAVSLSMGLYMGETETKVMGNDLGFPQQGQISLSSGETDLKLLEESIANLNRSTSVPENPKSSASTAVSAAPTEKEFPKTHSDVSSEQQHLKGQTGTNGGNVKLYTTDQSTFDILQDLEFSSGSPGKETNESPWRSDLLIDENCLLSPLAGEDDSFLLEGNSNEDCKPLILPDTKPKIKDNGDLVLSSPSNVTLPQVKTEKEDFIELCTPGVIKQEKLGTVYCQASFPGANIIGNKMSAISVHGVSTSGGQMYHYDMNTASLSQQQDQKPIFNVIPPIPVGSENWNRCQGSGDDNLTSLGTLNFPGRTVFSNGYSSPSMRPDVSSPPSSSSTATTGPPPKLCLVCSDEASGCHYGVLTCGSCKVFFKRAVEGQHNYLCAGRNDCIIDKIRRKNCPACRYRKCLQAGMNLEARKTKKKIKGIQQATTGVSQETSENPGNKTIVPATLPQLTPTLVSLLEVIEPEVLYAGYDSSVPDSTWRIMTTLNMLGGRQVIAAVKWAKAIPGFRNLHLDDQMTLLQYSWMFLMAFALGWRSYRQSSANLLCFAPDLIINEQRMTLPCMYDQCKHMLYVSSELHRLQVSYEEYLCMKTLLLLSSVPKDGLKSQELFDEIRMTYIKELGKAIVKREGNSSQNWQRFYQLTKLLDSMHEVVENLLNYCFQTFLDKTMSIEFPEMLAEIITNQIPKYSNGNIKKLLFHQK
For test [5] the target is unchanged. Kind of test: GR-EFC Redistribution (AID 451; calls by dose curve; note: potency is the fitted concentration of half-maximal effect). The settings on record: CHO-K1 GR-EFC translocation, beta-gal luminescence, 2 h. In outline:
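CHO-K1 cells expressing nuclear EA and GR-ED fragments of b-gal; compounds titrated up to 46 uM final, 2 h at 37 C. GR nuclear translocation read as complemented b-gal luminescence after 1 h RT detection.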

Test [6] addresses Mitogen-activated protein kinase 10 (Mus musculus) (UniProt Q61831). Description: JNK3 AlphaScreen Assay (AID 530).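 Note: kinase came from lysate of stimulated human HepG2 cells; signal reports phosphorylation of biotinylated GST-cJun 1-79 at Ser73 with 10 µM ATP; % is set by controls: 0 for no effect and ±100 for the full control effect.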 In short, it runs like this:
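Activity was read by AlphaScreen after JNK3-containing HepG2 lysate (cytokine pre-activated) phosphorylated biotinylated GST-cJun with 10 uM ATP at room temperature. Phospho-Ser73 cJun antibody with Protein-A acceptor beads provided detection.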

Test [7] has as its target 3',5'-cyclic-AMP phosphodiesterase 4B (Homo sapiens) (UniProt Q07343). Description: qHTS Assay for Inhibitors of PDE-IV (AID 607; active = well fitted activation curve with a large enough effect in the main read-out, with a control signal flat, not every such curve was filed as active; note: potency is the fitted concentration of half-maximal effect). In outline:
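ACTOne HEK293 cells carry a modified cAMP-gated CNG channel and express endogenous PDE4; plated 1000 cells/well, compounds up to 22.9 uM final. Membrane-potential dye fluorescence (ex 535/em 590) was read; parental cells received 10 uM forskolin + 100 uM RO 20-1724.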

Test [8] can be described thus: Cell Viability - BJ (AID 421; calls by dose curve;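 note: potency is the fitted concentration of half-maximal effect; cells exposed to compound for 40 hours at 37 °C before readout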). The settings on record: BJ fibroblast viability, qHTS. In outline:
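Luminescent ATP signal (CellTiter-Glo, 20 min at room temperature) served as the read-out of viable BJ cells after 40 hours of compound treatment. Responses were scaled between DMSO and 100 uM tamoxifen, and AC50 values were obtained by Hill modeling.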

Test [9] can be described thus: Cell Viability - Jurkat (AID 426;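 active = dose-dependent loss of cell ATP signal giving a full or clear fitted curve, ranked by lower potency value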;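 note: potency is the fitted concentration of half-maximal effect; cells exposed to compound for 40 hours at 37 °C before ATP read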). The settings on record: qHTS. In outline:
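Cells of the human T-cell leukemia line Jurkat (E6-1) are seeded at 5000 per well, treated with compound across a concentration range for 40 hours at 37 °C, then lysed with CellTiter-Glo; luminescence reports ATP.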

Test [10] in a line: Cell Viability - Hek293 (AID 427;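 active = compounds whose dose-response curve shows a full or clear partial loss of cell viability, called from curve shape rather than a numeric limit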;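 note: potency is the fitted concentration of half-maximal effect; cells exposed to compound for 40 hours at 37 °C before reading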). The settings on record: qHTS. In outline: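 Luminescent ATP read-out (CellTiter-Glo, 20 min RT) after 40 hr compound exposure at 37 °C in complete medium. Signal normalized to DMSO (basal) and 100 uM tamoxifen (100% inhibition); concentration-response fitted with the standard Hill equation to give AC50.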
Test [11] can be described thus: Cell Viability - HepG2 (AID 433; calls by dose curve;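 note: potency is the fitted concentration of half-maximal effect; potency for ATP loss meaning cytotoxicity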). The settings on record: qHTS. In outline:
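Read-out is luciferase-based quantitation of cellular ATP as a measure of viable HepG2 cells after 40 h treatment at 37 °C. Signal decrease is scaled between DMSO-only and 100 uM tamoxifen controls, with AC50 fitted by the Hill equation.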

A short description of test [12]: Cell Viability - MRC5 (AID 434; calls by dose curve;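 note: potency is the fitted concentration of half-maximal effect; potency reflects cytotoxicity seen as loss of intracellular ATP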). The settings on record: MRC5 lung fibroblast viability, qHTS. In outline:
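ATP luminescence read-out (CellTiter-Glo, 20 min RT) after 40 hr, 37 °C compound exposure of 1500 MRC5 cells/well. Data normalized to DMSO (basal) and 100 uM tamoxifen (100% inhibition); AC50 from standard Hill equation.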

Test [13] is described as follows: Cell Viability - SK-N-SH (AID 435; calls by dose curve;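 note: potency is the fitted concentration of half-maximal effect; compound exposure lasted 40 h at 37 °C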). The settings on record: SK-N-SH neuroblastoma cell viability qHTS. In outline:
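Luminescent ATP signal served as the viability read-out after 40 hours of compound treatment of human neuroblastoma SK-N-SH cells. Concentration-response data, scaled between DMSO and 100 uM tamoxifen, gave AC50 values by standard Hill modeling.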

The nature of test [14]: Cell Viability - N2a (AID 540; active = well fitted curve in the direction sought with a large enough effect; an effect the other way counts as inactive or inconclusive;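 note: cells exposed to compound for 40 h at 37 °C; nearly all actives have a fitted effect of over 45% in size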; note: potency is the fitted concentration of half-maximal effect;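 for activity change, negative = cytotoxicity: plate controls were DMSO alone for no effect and tamoxifen control for full effect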). The settings on record: N2a mouse neuroblastoma cell viability; activity change, negative = cytotoxicity: at 92.2 µM (top of the series). In outline:
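Cytotoxicity was scored as loss of cellular ATP in N2a cells, a mouse neuroblastoma line. Compounds are applied in a qHTS concentration series for 40 hr at 37 °C.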

Test [15] can be described thus: Cell Viability - NIH 3T3 (AID 541; active = well fitted curve in the direction sought with a large enough effect; an effect the other way counts as inactive or inconclusive;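 note: plate controls were DMSO alone for no effect and tamoxifen positive control for full effect; nearly all actives have a fitted effect of over 25% in size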). The settings on record: NIH 3T3 cell viability, qHTS; activity change, negative = cytotoxicity: at 92.2 µM (top of the series). In short, it runs like this:
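Cells seeded at 1000/well, rested 5 hr at 37 °C, then dosed and incubated 40 hr at 37 °C. CellTiter-Glo added, 20 min room temperature, luminescence read. AC50 by Hill fit.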

A short description of test [16]: Cell Viability - HUV-EC-C (AID 542; active = well fitted curve in the direction sought with a large enough effect; an effect the other way counts as inactive or inconclusive; note: % is set by controls: 0 for no effect and ±100 for the full control effect; nearly all actives have a fitted effect of over 35% in size). In short, it runs like this: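 Cells were seeded at 1000 per well and incubated 5 hr at 37 °C before compound addition. After 40 hr at 37 °C, CellTiter-Glo reagent was added for 20 min and luminescence read. AC50 values came from Hill-equation modelling.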
Test [17] is described as follows: Cell Viability - SH-SY5Y (AID 544; active = well fitted curve in the direction sought with a large enough effect; an effect the other way counts as inactive or inconclusive; note: nearly all actives have a fitted effect of over 55% in size; note: potency is the fitted concentration of half-maximal effect;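 for viability change, negative = cytotoxic: 0% = DMSO alone and -100% = 100 µM tamoxifen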). The settings on record: SH-SY5Y neuroblastoma cell viability; viability change, negative = cytotoxic: at 92.2 µM (top of the series). In outline: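 Cells were plated at 1500 per well and allowed 5 hr at 37 °C. Compounds were added across a concentration range and incubated 40 hr at 37 °C. CellTiter-Glo was added for 20 min at room temperature before luminescence reading.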

Test [18] can be described thus: Cell Viability - Mesenchymal (AID 546; active = well fitted curve in the direction sought with a large enough effect; an effect the other way counts as inactive or inconclusive;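 note: cells exposed to compound for 40 hours before reading; 0% = DMSO only and -100% = 100 µM tamoxifen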). In short, it runs like this: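 Human renal mesenchymal cells (glomerulus-derived), 1000 cells/well, 5 hr 37 °C pre-incubation; compound 40 hr, 37 °C; CellTiter-Glo, 20 min RT; luminescence; AC50 via Hill equation.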
In test [19] the target is Cytochrome P450 1A2 (Homo sapiens) (UniProt P05177). Kind of test: p450-cyp1a2 (AID 410; calls by dose curve; note: potency is the fitted concentration of half-maximal effect). In short, it runs like this:
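O-Demethylation of luciferin 6' methyl ether by human CYP1A2 is monitored as luciferase luminescence. Substrate sits at Km (100uM); enzyme is 20nM. Values are scaled to 57 uM furafylline as maximal inhibition.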

Several values for one entry are separate records, joined by “and”; a condition that tells them apart may be missing. Equal entries are not always repeated. Results filed as inconclusive are left out. Some compounds were tested as several samples or in several runs, with calls that do not always agree. Activity calls are given as the source filed them. Unless noted, calls come from the whole dose curve; as a rule, active = well fitted curve in either direction with a large enough effect (not every such curve was filed as active); inconclusive = small, poorly fitted or top-dose-only effect, or another doubt; inactive = flat fitted curve, though single readings scatter.

Sequence of Cytochrome P450 1A2 (Homo sapiens) (P05177 whole entry, looked up): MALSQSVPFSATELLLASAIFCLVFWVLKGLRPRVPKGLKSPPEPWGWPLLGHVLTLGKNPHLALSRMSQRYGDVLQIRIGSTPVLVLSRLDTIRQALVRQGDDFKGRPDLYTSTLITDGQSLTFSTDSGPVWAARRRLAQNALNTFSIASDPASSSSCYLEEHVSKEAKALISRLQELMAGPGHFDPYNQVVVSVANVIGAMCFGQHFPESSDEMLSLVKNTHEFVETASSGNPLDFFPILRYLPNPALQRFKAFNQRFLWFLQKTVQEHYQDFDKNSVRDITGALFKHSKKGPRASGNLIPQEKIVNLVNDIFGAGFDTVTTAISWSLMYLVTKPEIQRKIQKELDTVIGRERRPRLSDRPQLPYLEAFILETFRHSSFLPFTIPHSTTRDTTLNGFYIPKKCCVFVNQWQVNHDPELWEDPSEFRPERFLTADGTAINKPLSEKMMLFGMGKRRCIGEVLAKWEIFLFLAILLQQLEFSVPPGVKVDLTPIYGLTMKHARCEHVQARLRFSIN
Sequence of 3',5'-cyclic-AMP phosphodiesterase 4B (Homo sapiens) (Q07343 whole entry, looked up): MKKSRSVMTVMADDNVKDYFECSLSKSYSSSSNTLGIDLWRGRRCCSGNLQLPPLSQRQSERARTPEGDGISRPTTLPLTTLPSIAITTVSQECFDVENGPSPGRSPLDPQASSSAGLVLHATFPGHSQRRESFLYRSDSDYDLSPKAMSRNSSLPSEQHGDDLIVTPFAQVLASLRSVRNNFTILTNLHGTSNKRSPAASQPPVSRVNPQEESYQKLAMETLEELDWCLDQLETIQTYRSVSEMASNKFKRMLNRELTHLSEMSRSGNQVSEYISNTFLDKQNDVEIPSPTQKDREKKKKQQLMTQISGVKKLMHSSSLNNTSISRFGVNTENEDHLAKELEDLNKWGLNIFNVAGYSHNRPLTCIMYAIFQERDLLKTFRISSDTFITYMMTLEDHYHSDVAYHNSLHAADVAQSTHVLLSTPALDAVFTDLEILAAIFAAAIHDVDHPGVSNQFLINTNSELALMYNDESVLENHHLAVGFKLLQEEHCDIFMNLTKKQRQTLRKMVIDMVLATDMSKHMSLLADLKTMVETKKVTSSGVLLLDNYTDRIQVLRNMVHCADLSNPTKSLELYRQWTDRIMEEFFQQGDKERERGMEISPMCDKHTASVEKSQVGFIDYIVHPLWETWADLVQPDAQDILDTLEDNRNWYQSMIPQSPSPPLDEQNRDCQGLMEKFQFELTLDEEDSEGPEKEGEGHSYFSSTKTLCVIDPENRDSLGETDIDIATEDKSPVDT

On to `NC(=O)NO`, for which the compound was called inactive in test [1], in test [3] and in test [6]. Moreover, the activity change, negative = inhibition in [2] (at 38 µM (top of the series)) was 9.2% (inactive). For the same compound, the Potency in test [4] and in test [5] was > 46 µM (inactive) each time. Besides, the Potency result in test [7] is “inactive”.

As for `Clc1ccccc1C(c1ccccc1)(c1ccccc1)n1ccnc1`, the compound was classed as inactive in [3] and in [6]. The Potency was > 46 µM (inactive) and > 20.6 µM (inactive) in test [4]; > 46 µM (inactive) and > 20.6 µM (inactive) in [5]. For the same compound, the Potency result in test [7] was “inactive”.

In the case of `CCOC(=O)C(C)(C)Oc1ccc(Cl)cc1`, the result in test [1], in [3] and in [6] was inactive. The activity change, negative = inhibition in test [2] (at 38 µM (top of the series)) is -4.66% (inactive). In addition, the Potency in [4] and in [5] was > 46 µM (inactive) throughout. Also, in [7], the Potency entry was “inactive”.

Take `NCCc1cnc[nH]1`: the call in [1], in [3] and in test [6] was inactive. Further, the activity change, negative = inhibition in test [2] (at 38 µM (top of the series)) was 2.96% (inactive). Further, the Potency in test [4] and in test [5] was > 46 µM (inactive) in each case. The Potency result in test [7] is “inactive”.

As for `CC(C)Cc1ccc(C(C)C(=O)O)cc1` (stereo not drawn), the outcome in [1] and in test [3] was inactive. Moreover, in test [2] (at 17.2 µM (top of the series)), the activity change, negative = inhibition was -15% (inactive). Also, the Potency in test [4] is > 20.6 µM (inactive).

Consider `CCCCc1oc2ccccc2c1C(=O)c1cc(I)c(OCCN(CC)CC)c(I)c1`, for which the call in test [1], in test [3] and in test [6] was inactive. Further, the activity change, negative = inhibition in test [2] (at 17.2 µM (top of the series)) was 4.27% (inactive).

On to `COc1cc2c(c(OC)c1OC)-c1ccc(OC)c(=O)cc1[C@@H](NC(C)=O)CC2`, for which the Potency is > 92 µM (inactive) in [8]; 2.81 nM (active) and 1.63 nM (active) in test [9]; > 92 µM (inactive) in test [10]; > 92 µM (inactive) in test [11]; > 92 µM (inactive) in test [12]; 9.09 nM (active) and 5.26 nM (active) in test [13]. For the same compound, the Potency is 0.01 µM (active) in test [14]; 5.01 nM (active) and 3.98 nM (active) in test [17]. Besides, the call in test [6], in test [16] and in [18] was inactive. Besides, the Potency result in test [15] and in test [7] was “inactive” in each case.

On to `CN(C)CCOC(c1ccccc1)c1ccccc1`, for which the outcome in test [1], in test [3] and in [6] was inactive. In test [7], the Potency entry is “inactive”.

For the compound `CN(C)CCCN1c2ccccc2CCc2ccc(Cl)cc21`, the Potency in [19] is 20 µM (active) and 5.01 µM (active) and 15.8 µM (active); in [4], > 46 µM (inactive) and > 20.6 µM (inactive); in test [5], > 46 µM (inactive) and > 20.6 µM (inactive). Further, the activity change, negative = inhibition in [2] (at 17.2 µM (top of the series)) was -83% (active). The result in [3] and in test [6] was inactive. For the same compound, in test [7], the Potency result was “inactive”.

For the compound `Cc1ccc(-c2cc(C(F)(F)F)nn2-c2ccc(S(N)(=O)=O)cc2)cc1`, the Potency in [8], in test [9], in test [10], in [11], in [12] and in test [13] was > 92 µM (inactive) each time. Moreover, the call in test [6], in test [16] and in test [18] was inactive. Further, the activity change, negative = cytotoxicity in test [14] is -43.6% (inactive); in [15] it was -132% (active).

`CC(C)NCC(O)c1ccc(O)c(O)c1` (stereo not drawn): the Potency in test [8], in [10], in test [11], in [12] and in test [13] was > 92 µM (inactive) each time. Besides, the compound was classed as inactive in test [6], in [16] and in test [18]. In addition, the activity change, negative = cytotoxicity in [14] was 0.719% (inactive). The Potency result in test [15] and in [17] was “inactive” in each case.

For the compound `COc1ccc(C2CNC(=O)C2)cc1OC1CCCC1` (stereo not drawn), the compound was called inactive in [1] and in [3]. In addition, the activity change, negative = inhibition in [2] (at 17.2 µM (top of the series)) is -22.4% (inactive). The Potency in test [4] is > 20.6 µM (inactive).

On to `CN(C)C(=N)N=C(N)N`, for which the call in test [1], in test [3] and in test [6] was inactive. Also, the activity change, negative = inhibition in [2] (at 17.2 µM (top of the series)) was -11.6% (inactive). Further, the Potency in [4] and in test [5] was > 20.6 µM (inactive) in each case. Further, the Potency result in test [7] was “inactive”.

Regarding `COc1ccccc1N1CCN(CC(O)COc2cccc3ccccc23)CC1` (stereo not drawn), the outcome in [1] and in test [3] was inactive. Moreover, the activity change, negative = inhibition in [2] (at 17.2 µM (top of the series)) was 9.92% (inactive). Besides, the Potency in test [4] is > 20.6 µM (inactive).

Regarding `CN(C)C(=O)C(CCN1CCC(O)(c2ccc(Cl)cc2)CC1)(c1ccccc1)c1ccccc1`, the compound was called inactive in test [1], in [3] and in test [6]. The figures for the activity change, negative = inhibition in test [2] (at 17.2 µM (top of the series)) and in [2] (at 38 µM (top of the series)) were -23.1% (inactive) and -13.2% (inactive), respectively. Besides, the Potency is > 46 µM (inactive) and > 20.6 µM (inactive) in [4]; > 46 µM (inactive) and > 20.6 µM (inactive) in [5]; “inactive and 3.79 µM (active)” in test [7].
